High-throughput results deposited in PubChem by several laboratories.
Rows were chosen to be rich in hits. Some 4.1% of all compounds tested hit in one or more screens of this group.
NALP3 yeast inh – NALP3 inflammasome inhibitors in reconstituted yeast, primary screen, luminescence, uHTS | Yeast reconstituted NLRP3/ASC/caspase-1, beta-gal luminescence, 24 h | inhibition, % at 10 µM | 0.39% of 330,000 active;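 active = inhibition of 50% or more; inactive = inhibition below 50%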;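 also: plate controls were induced DMSO wells for no effect and uninduced yeast grown without galactose for full effect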
TIM10 inh – growth inhibitors of isogenic TIM10 control yeast, primary screen, counter-screen for tim10-1 yeast inhibitor project, luminescence, uHTS; inhibition, % at 10 µM; S. cerevisiae TIM10 strain growth, BacTiter-Glo luminescence, 24 h; 1.4% of 330,000 active; AID 463195, 2010;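 active = inhibition of 40% or more at the single tested concentration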;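 also: wild-type TIM10 isogenic control strain grown at permissive 25 °C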
NALP1 yeast inh – NALP1 inflammasome inhibitors in reconstituted yeast, colorimetric, S. cerevisiae, triplicate retest | S. cerevisiae NALP1/ASC/caspase-1 growth, X-gal OD620, 72 h | inhibition, % at 10 µM | 0.61% of 280,000 active | AID 2071, 2009; in the data active = inhibition mostly above about 24%, no sharp cut-off; inactive = mostly below about 32%
tim23-1 inh – growth inhibitors of tim23-1 mutant yeast, primary screen, luminescence, uHTS; S. cerevisiae tim23-1 growth, BacTiter-Glo luminescence, 24 h; inhibition, % at 20 µM; 1.3% of 330,000 active;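 active = growth inhibition of the mutant yeast at or above 50%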;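 also: temperature-sensitive mutant grown at 25 °C; plate controls were DMSO-treated mutant yeast for no effect and medium wells lacking yeast for full effect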
PfHsp90 yeast 2 – growth inhibition of PfHsp90-expressing yeast, primary screen, antimalarial PfHsp90 inhibitor project, S. cerevisiae, BacTiter-Glo luminescence, single point, set 2. BacTiter-Glo ATP, 48 h; yeast lacking PDR1 and PDR3 efflux regulators. inhibition, % at 9.4 µM. 0.32% of 310,000 active. AID 504621, 2011;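 active = every replicate shows inhibition above about 80%, whatever the replicate mean, limit read from the data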;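 also: 0% = DMSO neutral controls and 100% = 20 µM radicicol positive controls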
tim10-1 inh – growth inhibitors of tim10-1 mutant yeast, primary screen, luminescence, uHTS; S. cerevisiae tim10-1 ts strain growth, BacTiter-Glo, 24 h; inhibition, % at 20 µM; 2.2% of 330,000 active; AID 463190, 2010;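 active = inhibition of at least 40%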;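 also: mutant grown at 25 °C; 0% = DMSO wells with yeast and 100% = wells holding no yeast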
tim10-1 confirm – growth inhibitors of tim10-1 mutant yeast, confirmation, single concentration, luminescence, S. cerevisiae; inhibition, % at 20 µM; S. cerevisiae tim10-1 ts strain growth, BacTiter-Glo, 24 h; shares compounds with tim10-1 inh; 56% of 7,400 active; AID 463213, 2010;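 active = inhibition of yeast growth at or above a set limit in either of two repeat tests at 20 µM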;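 also: tim10-1 mutant grown at permissive 25 °C to find synthetic lethal compounds; 0% = DMSO yeast wells and 100% = medium wells without yeast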
An asterisk follows results filed as active.

For CCc1ccc2nc(NC(=O)CN3C(=O)NC4(CCCC4)C3=O)sc2c1 the results were NALP3 yeast inh 15, TIM10 inh -1, tim23-1 inh 16 and tim10-1 inh 8.
For COC(=O)c1c(NC(=O)c2nn(C)cc2Cl)sc2c1CCCC2 the results were NALP3 yeast inh 14, TIM10 inh 32, NALP1 yeast inh -10, tim23-1 inh 44, tim10-1 inh 50* and tim10-1 confirm 14.
Screening O=C(CSc1nc2ccccc2c(=O)n1-c1ccc(F)cc1)Nc1ccc2c(c1)CCC2 returned NALP3 yeast inh 5, TIM10 inh 21, NALP1 yeast inh 30, tim23-1 inh 19, PfHsp90 yeast 2 -4, tim10-1 inh 41* and tim10-1 confirm 18.
`CCOc1ccc(/C=N/NC(=S)NC2CC3C=CC2C3)cc1` (centres undefined) gave NALP3 yeast inh 0, TIM10 inh 20, NALP1 yeast inh 8, tim23-1 inh 8, PfHsp90 yeast 2 6 and tim10-1 inh 14.
COc1ccc(/C=N/NC(=O)CCn2c3ccccc3c3ccccc32)cc1O was read as NALP3 yeast inh 14, TIM10 inh 33, NALP1 yeast inh 29, tim23-1 inh 43, PfHsp90 yeast 2 0, tim10-1 inh 45* and tim10-1 confirm 16.
For CCn1c(=O)n(CC)c2cc(N3CCCC3)c(NC(=O)c3cccc(OC)c3)cc21 the results were NALP3 yeast inh 9, TIM10 inh 6, NALP1 yeast inh 22, tim23-1 inh 35, PfHsp90 yeast 2 13, tim10-1 inh 47* and tim10-1 confirm -7.
`O=C(COc1ccccc1F)OCC(=O)c1ccc([N+](=O)[O-])cc1` gave NALP3 yeast inh -9, TIM10 inh -1, tim23-1 inh 6, PfHsp90 yeast 2 -3 and tim10-1 inh -2.
CCc1cccc(CC)c1NC(=O)c1ccccc1 was read as NALP3 yeast inh 10, TIM10 inh 9, NALP1 yeast inh -18, tim23-1 inh 4, PfHsp90 yeast 2 -10 and tim10-1 inh 11.
Screening COc1cc(NC(=O)CCS(=O)(=O)c2ccc3c(c2)oc(=O)n3C)cc(OC)c1OC returned NALP3 yeast inh 9, TIM10 inh -5, NALP1 yeast inh 6, tim23-1 inh -10, PfHsp90 yeast 2 -23 and tim10-1 inh 1.
For COc1ccccc1C1Nc2cccc3cccc(c23)N1 the results were NALP3 yeast inh 12, TIM10 inh 9, NALP1 yeast inh 11, tim23-1 inh 26, PfHsp90 yeast 2 10 and tim10-1 inh 21.
For COc1ccc(CN(C(=O)CN2C(=O)COc3ccccc32)C2CCCC2)c(OC)c1 the results were NALP3 yeast inh 6, TIM10 inh 23, NALP1 yeast inh 10, tim23-1 inh 40, PfHsp90 yeast 2 -17, tim10-1 inh 40* and tim10-1 confirm 15.
`c1ccc2c(c1)oc1c(Nc3ccc4c(c3)OCCO4)ncnc12` gave NALP3 yeast inh 12, TIM10 inh 5, NALP1 yeast inh -3, tim23-1 inh 10, PfHsp90 yeast 2 -11 and tim10-1 inh 16.
`O=C(CNc1cccc2ccccc12)N/N=C/c1cccc(Oc2ccccc2)c1` gave NALP3 yeast inh 11, TIM10 inh 34, NALP1 yeast inh 9, tim23-1 inh 0, PfHsp90 yeast 2 -13, tim10-1 inh 42* and tim10-1 confirm 28.
`O=C(CNC(=O)c1cccs1)OCC(=O)c1ccc2ccccc2c1` gave NALP3 yeast inh -2, TIM10 inh 38, NALP1 yeast inh -4, tim23-1 inh 25, PfHsp90 yeast 2 -28, tim10-1 inh 40* and tim10-1 confirm 15.
Screening CCC1(c2ccccc2)NC(=O)N(CC(=O)Nc2ccc(S(=O)(=O)Nc3ncccn3)cc2)C1=O (centres undefined) returned NALP3 yeast inh 14, TIM10 inh -3, tim23-1 inh 8 and tim10-1 inh -3.
For O=C(NCc1ccco1)c1cc2nc(-c3cccs3)cc(C(F)(F)F)n2n1 the results were NALP3 yeast inh 5, TIM10 inh 14, NALP1 yeast inh -8, tim23-1 inh 8, PfHsp90 yeast 2 4, tim10-1 inh 43* and tim10-1 confirm 28.
`CCN(C(=O)c1cccc(S(=O)(=O)N(C)C)c1)C12CC3CC(CC(C3)C1)C2` gave NALP3 yeast inh 1, TIM10 inh 22, NALP1 yeast inh 6, tim23-1 inh 43, PfHsp90 yeast 2 -4, tim10-1 inh 41* and tim10-1 confirm 23.
`CCCC(=O)N(CCN1CCOCC1)c1nc2c(C)ccc(C)c2s1` gave NALP3 yeast inh 11, TIM10 inh 5, NALP1 yeast inh 18, tim23-1 inh 29, PfHsp90 yeast 2 3, tim10-1 inh 42* and tim10-1 confirm -4.
`CCCNC(=O)N(CCOC)CC1CCCN(C2Cc3ccccc3C2)C1` (centres undefined) gave NALP3 yeast inh 17, TIM10 inh -7, NALP1 yeast inh 10, tim23-1 inh 7, PfHsp90 yeast 2 -14 and tim10-1 inh 4.
CCc1ccc(-c2csc(NC(=O)C3CC(=O)N(c4ccc5c(c4)OCCO5)C3)n2)cc1 (centres undefined) was read as NALP3 yeast inh 13, TIM10 inh 25, NALP1 yeast inh 28, tim23-1 inh 23, PfHsp90 yeast 2 -22, tim10-1 inh 47* and tim10-1 confirm 27.
For CC1CCCCC1NC(=O)C1CCN(S(=O)(=O)c2cccc3nonc23)CC1 (centres undefined) the results were NALP3 yeast inh 24, TIM10 inh -2, NALP1 yeast inh 6, tim23-1 inh -12, PfHsp90 yeast 2 -4 and tim10-1 inh -15.
For FC(F)(F)c1nnc(-c2ccccc2)nc1Oc1ccc(Cl)cc1Cl the results were NALP3 yeast inh 9, TIM10 inh 12, NALP1 yeast inh -5, tim23-1 inh 44, PfHsp90 yeast 2 -4, tim10-1 inh 51* and tim10-1 confirm 47*.
`CCOc1ccc(N2CC(C(=O)NC3CCCCCC3)CC2=O)cc1` (centres undefined) gave NALP3 yeast inh 26, TIM10 inh 4, NALP1 yeast inh 11, tim23-1 inh 21, PfHsp90 yeast 2 -5 and tim10-1 inh 17.
